Measured values: PubChem BioAssay (Tox21)
Inconclusive results are not listed. Entries that show only a call come without a potency. Calls of active or inactive are those of the source. Unless noted, calls come from the whole dose curve.

Key:
[1] = Nuclear factor erythroid 2-related factor 2/antioxidant responsive element (Nrf2/ARE) small molecule agonists: qHTS cell viability counter screen in human keratinocytes (AID 1919968; active = well fitted curve in the direction sought with a large enough effect in the repeat runs; an effect the other way counts as inactive or inconclusive; note: nearly all actives have a fitted effect of over 55% in size; note: potency is the fitted concentration of half-maximal effect)
Summary of the method: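 KeratinoSens HaCaT cells, 1,500/well, preincubated 5 h, then exposed to compounds in DMSO for 23 h at 37 C/5% CO2. Viability read as CellTiter-Fluor fluorescence after 1 h, in the same wells as the ARE-luciferase read.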

[2] = Nuclear factor erythroid 2-related factor 2/antioxidant responsive element (Nrf2/ARE) small molecule agonists: luciferase reporter gene qHTS assay in human keratinocytes (AID 1919969); note: nearly all actives have a fitted effect of over 35% in size; note: potency is the fitted concentration of half-maximal effect
[3] = molecular target: Gonadotropin-releasing hormone receptor (Homo sapiens) (UniProt P30968); experiment: Human gonadotropin-releasing hormone receptor (GnRHR) small molecule agonists, calcium flux assay in GnRHR-HEK293 cells (AID 1920063); note: nearly all actives have a fitted effect of over 35% in size
Summary of the method: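 HEK293 cells stably expressing human GnRHR were dye-loaded for 1 h at 37 C. Compound was added in agonist mode and fluorescence (Ex/Em 480/540) recorded kinetically for 3 min. Fifteen concentrations, triplicates.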

[4] = molecular target: KiSS-1 receptor (Homo sapiens) (UniProt Q969F8); experiment: Human kisspeptin (KISS1R) small molecule agonists, calcium flux assay in KISS1R-HEK293 cells (AID 1920064; active = well fitted curve in the direction sought with a large enough effect in the repeat runs; an effect the other way counts as inactive or inconclusive)
Summary of the method: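 HEK293 cells stably expressing human KISS1R were loaded with calcium dye for 1 h at 37 C, then given compound; fluorescence (Ex/Em 480/540) was read kinetically for 3 min. Fifteen concentrations, triplicate.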

[5] = p53 small molecule agonists, cell-based qHTS assay with rat liver microsomes (AID 1963578)
Summary of the method: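 Read-out is beta-lactamase reporter fluorescence (LiveBLAzer, 2 h, room temperature, dark) in p53RE-bla cells treated 16 h at 37 C with compound, rat liver microsomes and NADPH, both 0.5 mg/mL final.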

[6] = p53 small molecule agonists, cell-based qHTS assay with human liver microsomes: qHTS cell viability counter screen (AID 1963579); note: nearly all actives have a fitted effect of over 45% in size
Summary of the method: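 Cells carrying the p53 response-element beta-lactamase reporter are treated for 16 h at 37 C with test compounds in the presence of human liver microsomes and NADPH (both 0.5 mg/mL final); ATP-based CellTiter-Glo luminescence then reports viability.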

[7] = p53 small molecule agonists, cell-based qHTS assay with rat liver microsomes: qHTS cell viability counter screen (AID 1963580); note: nearly all actives have a fitted effect of over 45% in size
Summary of the method: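 p53RE-bla HCT-116 cells were exposed 16 h at 37 C to compounds with rat liver microsomes (0.5 mg/mL) and NADPH (0.5 mg/mL). Viability was measured in the same wells as ATP content by CellTiter-Glo luminescence.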

[8] = p53 small molecule agonists, cell-based qHTS assay: qHTS cell viability counter screen (AID 1963581); note: nearly all actives have a fitted effect of over 45% in size; note: potency is the fitted concentration of half-maximal effect
Summary of the method: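 p53RE-bla HCT-116 cells, compounds added 5 h after plating and incubated 16 h at 37 C. Cytotoxicity measured in the same wells as intracellular ATP by CellTiter-Glo luminescence after 30 min at room temperature.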

[9] = p53 small molecule agonists, cell-based qHTS assay (AID 1963582; active = well fitted activation curve with a large enough effect in the signal ratio in the repeat runs, not every such curve was filed as active; the % refers to the signal ratio)
Summary of the method: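 p53RE-bla reporter cells, compounds added in DMSO after 5 h plating, incubated 16 h at 37 C. Beta-lactamase read via 2 h room-temperature LiveBLAzer B/G FRET substrate, fluorescence intensity.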

[10] = molecular target: 5-hydroxytryptamine receptor 2A (Homo sapiens) (UniProt P28223); experiment: 5-hydroxytryptamine receptor 2A (HTR2A) small molecule agonists, cell-based qHTS assay (AID 1963587); note: nearly all actives have a fitted effect of over 30% in size
Summary of the method: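 CHO cells stably expressing human HTR2A, plated 18 h, loaded with calcium dye 1 h at 37 C. Agonist mode: compounds added and intracellular calcium fluorescence recorded kinetically for 2 min at 1 sec intervals.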

[11] = molecular target: Muscarinic acetylcholine receptor M1 (Homo sapiens) (UniProt P11229); experiment: Cholinergic receptor muscarinic 1 (CHRM1) small molecule antagonists, cell-based qHTS assay (AID 1963588); note: nearly all actives have a fitted effect of over 40% in size
Summary of the method: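 CHRM1-CHO calcium-flux assay, antagonist mode. Cells were seeded 18 h, dye-loaded 1 h at 37 C and given compound for 5 min at RT, then acetylcholine was added at 50nM. FDSS fluorescence was read 3 min; 15 concentrations, three runs.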

[12] = molecular target: Muscarinic acetylcholine receptor M1 (Homo sapiens) (UniProt P11229); experiment: Cholinergic receptor muscarinic 1 (CHRM1) small molecule agonists, cell-based qHTS assay (AID 1963589); note: nearly all actives have a fitted effect of over 35% in size
Summary of the method: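 CHO cells stably expressing human CHRM1 were loaded with calcium dye for 1 h at 37 C, then compound was added in agonist mode. Intracellular calcium fluorescence was followed kinetically at 1 s intervals. Fifteen concentrations were tested in three independent runs.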

[13] = molecular target: D(2) dopamine receptor (Homo sapiens) (UniProt P14416); experiment: Dopamine D2 receptor (DRD2) small molecule agonists, cell-based qHTS assay (AID 1963594); note: nearly all actives have a fitted effect of over 35% in size
Summary of the method: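 HEK293 cells stably expressing human DRD2, pre-treated with PDE inhibitor Ro20-1724 (0.1 mM final) and compound 10 min at room temperature, then stimulated with NKH477 (200nM […]) for 30 min. cAMP read by HTRF (665/620 nm).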

[14] = molecular target: D(2) dopamine receptor (Homo sapiens) (UniProt P14416); experiment: Dopamine D2 receptor (DRD2) small molecule antagonists, cell-based qHTS assay (AID 1963595; active = well fitted inhibition curve with a large enough effect in the signal ratio in the repeat runs, with a control signal flat; the % refers to the signal ratio; note: potency is the fitted concentration of half-maximal effect)
Summary of the method: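 Human DRD2 antagonist qHTS measuring cAMP by HTRF. The cells are exposed to compound for 10 min, then to NKH477 (200 nM) and quinpirole (12 nM) for 30 min at RT, with Ro20-1724 (0.1 mM) present throughout.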

[15] = molecular target: 5-hydroxytryptamine receptor 2A (Homo sapiens) (UniProt P28223); experiment: 5-hydroxytryptamine receptor 2A (HTR2A) small molecule antagonists, cell-based qHTS assay (AID 1963586); note: nearly all actives have a fitted effect of over 45% in size; note: potency is the fitted concentration of half-maximal effect
Summary of the method: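 Antagonist-mode intracellular calcium assay: DOI (4 nM) added after 5 min compound pre-incubation at room temperature to dye-loaded HTR2A-CHO cells. Fluorescence followed for 3 min, sampled every second.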

[16] = cAMP Responsive Elements (CRE) small molecule agonists, cell-based qHTS assay (AID 1963590)
Summary of the method: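 CRE-bla HEK 293T cells, 2,000/well in DMEM with 10% dialyzed FBS and 25 mM HEPES, pre-incubated 18 h at 37 C, then exposed to compound 3 h at 37 C. Beta-lactamase reporter read with LiveBLAzer B/G FRET substrate after 2 h at room temperature.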

[17] = cAMP Responsive Elements (CRE) small molecule antagonists, cell-based qHTS assay (AID 1963591; active = well fitted inhibition curve with a large enough effect in the signal ratio in the repeat runs, not every such curve was filed as active; the % refers to the signal ratio; note: potency is the fitted concentration of half-maximal effect)
Summary of the method: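 CRE-bla HEK293T cells plated 18 h, then given compound plus NKH477 at 0.25 uM final for 3 h at 37C. Beta-lactamase reporter read with LiveBLAzer B/G FRET substrate after 2 h at room temperature.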

[18] = molecular target: Beta-2 adrenergic receptor (Homo sapiens) (UniProt P07550); experiment: Adrenergic beta2 receptor (ADRB2) small molecule antagonists, cell-based qHTS assay (AID 1963592); note: series mostly up to about 92 µM; nearly all actives have a fitted effect of over 50% in size
Summary of the method: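 Cells (CHO, stable ADRB2 overexpression) incubated 18-20hr at 37C; compounds added from DMSO; agonist mix (1nM isoproterenol, 100uM IBMX, 25uM Ro-20-1724) added; 0.5hr RT; d2-cAMP and anti-cAMP-cryptate added; 1hr RT; 665/615 nm read.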

[19] = G protein-coupled receptor (GPCR) small molecule agonists, calcium flux assay: HEK293 wild type cell line counter screen (AID 1920065)
Summary of the method: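 Wild-type HEK293 cells plated 18 h, loaded with calcium dye 1 h at 37 C, then compounds added in agonist mode (ATP as positive control). Kinetic fluorescence Ex/Em 480/540 recorded 3 min at 1 sec intervals; 15 concentrations, triplicate.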

[20] = molecular target: Beta-2 adrenergic receptor (Homo sapiens) (UniProt P07550); experiment: Adrenergic beta2 receptor (ADRB2) small molecule agonists, cell-based qHTS assay (AID 1963593);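 note: CHO cells stably overexpressing human ADRB2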
Summary of the method: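 CHO cells stably over-expressing ADRB2 were plated overnight at 37C, then dosed with compounds plus a stimulation mix containing 100uM IBMX and 25uM Ro-20-1724 for 0.5hr at room temperature. cAMP was measured by HTRF competition, 1hr.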

Chain of D(2) dopamine receptor (Homo sapiens) (P14416 whole entry, looked up): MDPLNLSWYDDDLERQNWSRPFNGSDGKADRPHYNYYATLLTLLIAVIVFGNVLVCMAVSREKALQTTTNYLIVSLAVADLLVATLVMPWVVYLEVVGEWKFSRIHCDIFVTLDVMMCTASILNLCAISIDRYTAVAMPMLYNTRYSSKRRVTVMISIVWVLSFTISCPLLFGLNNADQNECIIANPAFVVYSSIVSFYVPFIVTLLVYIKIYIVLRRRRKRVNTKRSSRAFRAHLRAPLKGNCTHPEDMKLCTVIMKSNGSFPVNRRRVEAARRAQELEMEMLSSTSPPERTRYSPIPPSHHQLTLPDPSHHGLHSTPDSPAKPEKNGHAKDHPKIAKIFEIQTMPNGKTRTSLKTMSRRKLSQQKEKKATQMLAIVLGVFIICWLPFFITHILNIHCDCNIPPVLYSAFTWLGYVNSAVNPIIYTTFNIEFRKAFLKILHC
Chain of Beta-2 adrenergic receptor (Homo sapiens) (P07550 whole entry, looked up): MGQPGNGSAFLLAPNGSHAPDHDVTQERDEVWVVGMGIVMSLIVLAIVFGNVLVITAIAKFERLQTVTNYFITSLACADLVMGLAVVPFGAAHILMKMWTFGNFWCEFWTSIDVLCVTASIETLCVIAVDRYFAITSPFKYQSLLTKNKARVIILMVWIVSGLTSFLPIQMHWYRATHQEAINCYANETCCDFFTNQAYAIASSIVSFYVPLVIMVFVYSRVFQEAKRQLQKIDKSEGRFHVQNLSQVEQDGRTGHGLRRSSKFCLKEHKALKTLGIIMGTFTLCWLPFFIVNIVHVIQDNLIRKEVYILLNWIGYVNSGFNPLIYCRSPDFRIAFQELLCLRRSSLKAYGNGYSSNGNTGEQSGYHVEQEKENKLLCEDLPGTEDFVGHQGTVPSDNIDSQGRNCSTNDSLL
Chain of KiSS-1 receptor (Homo sapiens) (Q969F8 whole entry, looked up): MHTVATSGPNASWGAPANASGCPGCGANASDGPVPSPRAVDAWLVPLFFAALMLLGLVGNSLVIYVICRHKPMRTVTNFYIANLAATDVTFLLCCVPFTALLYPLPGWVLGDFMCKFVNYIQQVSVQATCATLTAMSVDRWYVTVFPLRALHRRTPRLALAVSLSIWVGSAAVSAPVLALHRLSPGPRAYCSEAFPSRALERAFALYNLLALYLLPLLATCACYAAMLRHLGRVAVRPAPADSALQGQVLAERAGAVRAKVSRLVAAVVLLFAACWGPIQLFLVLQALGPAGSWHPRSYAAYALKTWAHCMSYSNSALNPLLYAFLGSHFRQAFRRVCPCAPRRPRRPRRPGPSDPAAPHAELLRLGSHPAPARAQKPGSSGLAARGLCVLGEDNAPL
Chain of Gonadotropin-releasing hormone receptor (Homo sapiens) (P30968 whole entry, looked up): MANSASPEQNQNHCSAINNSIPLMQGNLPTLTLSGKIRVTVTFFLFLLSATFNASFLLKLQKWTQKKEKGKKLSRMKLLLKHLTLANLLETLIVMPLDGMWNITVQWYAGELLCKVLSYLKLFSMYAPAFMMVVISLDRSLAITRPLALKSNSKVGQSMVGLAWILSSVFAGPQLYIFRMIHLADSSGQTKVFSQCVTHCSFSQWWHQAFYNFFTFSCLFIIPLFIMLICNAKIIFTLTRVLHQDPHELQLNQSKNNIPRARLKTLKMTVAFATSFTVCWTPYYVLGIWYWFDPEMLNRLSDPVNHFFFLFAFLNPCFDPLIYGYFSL
Chain of 5-hydroxytryptamine receptor 2A (Homo sapiens) (P28223 whole entry, looked up): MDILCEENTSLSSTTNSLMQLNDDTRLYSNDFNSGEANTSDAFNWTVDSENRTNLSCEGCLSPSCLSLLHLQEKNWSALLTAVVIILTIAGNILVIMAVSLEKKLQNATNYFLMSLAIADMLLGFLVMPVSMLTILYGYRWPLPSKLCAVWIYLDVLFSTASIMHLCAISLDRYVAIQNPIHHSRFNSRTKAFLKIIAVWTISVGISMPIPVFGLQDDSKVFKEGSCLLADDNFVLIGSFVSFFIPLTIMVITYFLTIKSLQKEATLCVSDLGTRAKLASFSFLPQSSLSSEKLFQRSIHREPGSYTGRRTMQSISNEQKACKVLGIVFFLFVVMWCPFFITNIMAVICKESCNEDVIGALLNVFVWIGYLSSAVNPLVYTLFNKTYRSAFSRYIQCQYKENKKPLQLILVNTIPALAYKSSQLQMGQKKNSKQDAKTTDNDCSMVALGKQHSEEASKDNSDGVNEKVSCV
Chain of Muscarinic acetylcholine receptor M1 (Homo sapiens) (P11229 whole entry, looked up): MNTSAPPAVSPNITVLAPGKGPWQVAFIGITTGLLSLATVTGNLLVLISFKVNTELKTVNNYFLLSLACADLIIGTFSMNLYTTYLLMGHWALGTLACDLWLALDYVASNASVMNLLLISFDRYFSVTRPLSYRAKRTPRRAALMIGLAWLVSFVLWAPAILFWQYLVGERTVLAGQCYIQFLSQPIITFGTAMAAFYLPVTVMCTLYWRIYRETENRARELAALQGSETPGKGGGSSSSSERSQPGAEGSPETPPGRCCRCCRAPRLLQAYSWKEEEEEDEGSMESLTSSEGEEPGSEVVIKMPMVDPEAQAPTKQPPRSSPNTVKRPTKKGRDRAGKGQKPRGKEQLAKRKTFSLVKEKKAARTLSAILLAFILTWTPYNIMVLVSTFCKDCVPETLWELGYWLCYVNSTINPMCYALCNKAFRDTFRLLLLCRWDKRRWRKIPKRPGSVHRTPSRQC

SMILES	Potency [1]	Potency [2]	Potency [3]	Potency [4]	Potency [5]	Potency [6]	Potency [7]	Potency [8]	Potency [9]	Potency [10]	Potency [11]	Potency [12]	Potency [13]	Potency [14]	Potency [15]	Potency [16]	Potency [17]	Potency [18]	Potency [19]	Potency [20]
CC(=O)NC1(c2cccc(F)c2)CCN(CC[C@@]2(c3ccc(Cl)c(Cl)c3)CN(c3ccccc3)C(=O)CO2)CC1	48.7 µM (active)	inactive	inactive	inactive	inactive	inactive	inactive	36.5 µM (active)	inactive	inactive	inactive	inactive	inactive	inactive	–	–	–	–	–	–
COc1cccc(N(C)C(=S)Oc2ccc3c(c2)CCCC3)n1	inactive	inactive	inactive	inactive	inactive	–	inactive	inactive	–	inactive	–	inactive	–	inactive	5.79 µM (active)	inactive	inactive	inactive	–	–
O=C(CCCN1CC=C(n2c(=O)[nH]c3ccccc32)CC1)c1ccc(F)cc1	inactive	inactive	inactive	inactive	–	–	–	–	–	–	–	–	–	0.0211 µM (active)	–	–	–	–	inactive	–
CCn1nc(C(=O)O)c(=O)c2cc3c(cc21)OCO3	inactive	inactive	inactive	inactive	–	–	–	–	–	–	inactive	inactive	inactive	inactive	inactive	–	–	inactive	inactive	–
Clc1nc2ccccc2nc1Cl	inactive	55.1 µM (active)	inactive	inactive	–	inactive	inactive	inactive	–	inactive	inactive	inactive	inactive	inactive	inactive	inactive	inactive	inactive	–	–
CC(C)CCC(=O)CCC(C)C	inactive	inactive	inactive	inactive	–	inactive	inactive	inactive	–	inactive	inactive	–	–	–	inactive	inactive	inactive	inactive	–	–
CC1(C)CC(=O)CC(C)(C)N1	inactive	inactive	inactive	inactive	inactive	–	inactive	inactive	inactive	inactive	inactive	inactive	inactive	inactive	inactive	–	inactive	inactive	–	–
CC1(C)[C@H](C(=O)O)N2C(=O)C[C@H]2S1(=O)=O	inactive	inactive	inactive	inactive	–	–	–	–	inactive	–	–	–	inactive	inactive	–	inactive	1.33 µM (active)	inactive	inactive	–
CCN1CCN(C(=O)N[C@@H](C(=O)N[C@@H]2C(=O)N3C(C(=O)O)=C(CSc4nnnn4C)CS[C@H]23)c2ccc(O)cc2)C(=O)C1=O	inactive	inactive	inactive	–	inactive	inactive	inactive	inactive	–	inactive	inactive	inactive	inactive	–	inactive	–	inactive	inactive	inactive	–
CCC(=O)C1CC(C(C)C)CC=C1C (stereo unspecified)	inactive	inactive	inactive	inactive	–	–	inactive	inactive	–	inactive	inactive	inactive	inactive	inactive	inactive	inactive	inactive	inactive	–	–
Cc1c(-c2ccccc2)oc2c(C(=O)OCCN3CCCCC3)cccc2c1=O	inactive	inactive	inactive	–	inactive	inactive	inactive	inactive	–	–	–	–	inactive	–	–	–	inactive	–	inactive	inactive
Nc1c[n+](N2CCOCC2)no1	inactive	inactive	inactive	inactive	–	–	inactive	–	–	inactive	inactive	inactive	inactive	inactive	inactive	inactive	inactive	inactive	–	inactive
CN(C)[C@@H]1C(=O)C(C(N)=O)=C(O)[C@@]2(O)C(=O)C3=C(O)c4c(O)ccc(Cl)c4[C@@H](O)[C@H]3C[C@@H]12	inactive	inactive	inactive	inactive	–	–	inactive	inactive	–	inactive	inactive	inactive	inactive	inactive	inactive	–	–	inactive	–	inactive
